Source: the supplement of paper PMC10849652
About 7,900 targets were measured; listed, in parts, are those with a hit and a random draw of the rest. About 0.6% of all pairs of compound and target were hits. Values without a mark were called inactive.

Key:
Assay in all cases: log2 fold change, soluble protein after heating vs DMSO (PISA); higher = thermal stabilisation; K562 cells, 10 uM, 30 min; active = over 0.2 and 3.5 SD of the protein, either way, in both replicates (recomputed)
erlotinib = compound: C#Cc1cccc(Nc2ncnc3cc(OCCOC)c(OCCOC)cc23)c1 [erlotinib]
Method in brief: (§1)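 K562 cells at 2×10^6 cells/mL were treated for 30 min with 10 μM compound, and aliquots were heated for 3 min over 48°C-58°C before pooling. Extraction used PBS with 0.5% NP-40 at 4°C, and soluble protein was the supernatant after 21,000xg for 90 min, measured by TMTpro 16plex LC-MS/MS with channel sums equalised. Thermal stability values, relative to control samples and from duplicates, are log2 fold changes.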

[1] = compound: C/C(=N\NC(=O)C1=CC(=CC=C1)S(=O)(=O)N2CCOCC2)/C3=C(C=CC(=C3)Cl)O
Method in brief: as §1

[2] = compound: C1=CC(=C(C=C1Cl)C2=NC3=NC=CN=C3C(=N2)NC4=CC=NC=C4)F
Method in brief: as §1

[3] = compound: C1=CC(=CC=C1C2=NC3=C(N2)C=C(C=C3)C(=O)N)OC4=CC=C(C=C4)Cl
Method in brief: as §1

[4] = compound: C1=CC2=C(C=CC(=C2)/C=C\3/C(=O)NC(=NCC4=CC=CS4)S3)N=C1
Method in brief: as §1

[5] = compound: C1=CC2=NC=CN=C2C=C1/C=C/3\C(=O)NC(=O)S3
Method in brief: as §1

[6] = compound: C1=CC=C(C=C1)C2=NC(=C(N2)C3=CC=NC=C3)C4=CC(=C(C=C4)Cl)O
Method in brief: as §1

[7] = compound: C1=CC=C2C(=C1)C3=NNC4=CC=CC(=C43)C2=O
Method in brief: as §1

[8] = compound: C1CCN(C1)C(=O)NC2=CC=CC(=C2)NC3=NC=C(C(=N3)NCCC4=CN=CN4)Br
Method in brief: as §1

[9] = compound: C1CN(CCC1(CC2=CC=C(C=C2)Cl)N)C3=NC=NC4=C3C=CN4
Method in brief: as §1

IRAK-1-4 Inhibitor I = compound: C1COCCN1CCN2C3=CC=CC=C3N=C2NC(=O)C4=CC(=CC=C4)[N+](=O)[O-] [IRAK-1-4 Inhibitor I]
Method in brief: as §1

ibrutinib = compound: C=CC(=O)N1CCC[C@@H](n2nc(-c3ccc(Oc4ccccc4)cc3)c3c(N)ncnc32)C1 [ibrutinib]
Method in brief: as §1

[10] = compound: CC(=O)c1cnc2ccc(-c3cc(Cl)c(O)c(Cl)c3)nc2c1N[C@H]1CC[C@H](CN(C)C)CC1
Method in brief: as §1

ralimetinib = compound: CC(C)(C)Cn1c(N)nc2ccc(-c3[nH]c(C(C)(C)C)nc3-c3ccc(F)cc3)nc21 [ralimetinib]
Method in brief: as §1

[11] = compound: CC(C)(O)CC(=O)NCCn1ccc2ncnc(Nc3ccc(Oc4cccc(C(F)(F)F)c4)c(Cl)c3)c21
Method in brief: as §1

[12] = compound: CC(C)C1=C2N=C(C=C(N2N=C1)NCC3=CC=CC=C3)NCCCCCCN
Method in brief: as §1

[13] = compound: CC(C)C[C@@H](C=O)NC(=O)[C@H](CC(C)C)NC(=O)[C@H](CC(C)C)NC(=O)OCc1ccccc1
Method in brief: as §1

pinometostat = compound: CC(C)N(C[C@H]1O[C@@H](n2cnc3c(N)ncnc32)[C@H](O)[C@@H]1O)[C@H]1C[C@@H](CCc2nc3cc(C(C)(C)C)ccc3[nH]2)C1 [pinometostat]
Method in brief: as §1

[14] = compound: CC1=C(C(CC(=O)N1)C2=CC=C(C=C2)C(F)(F)F)C(=O)NC3=C(C=C4C(=C3)C=NN4)F
Method in brief: as §1

[15] = compound: CC1=C(C2=C(C=C1)C(=O)C3=CC=CC=C3N2CCCN)C
Method in brief: as §1

Chain of UniProt P11233 (P11233 whole entry, looked up): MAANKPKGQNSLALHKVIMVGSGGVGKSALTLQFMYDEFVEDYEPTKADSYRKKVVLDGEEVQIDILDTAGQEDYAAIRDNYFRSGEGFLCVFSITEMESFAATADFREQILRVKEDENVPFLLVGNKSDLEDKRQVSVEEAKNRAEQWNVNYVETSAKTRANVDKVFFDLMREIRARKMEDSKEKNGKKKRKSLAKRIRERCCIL
Chain of UniProt Q8TD22 (Q8TD22 whole entry, looked up): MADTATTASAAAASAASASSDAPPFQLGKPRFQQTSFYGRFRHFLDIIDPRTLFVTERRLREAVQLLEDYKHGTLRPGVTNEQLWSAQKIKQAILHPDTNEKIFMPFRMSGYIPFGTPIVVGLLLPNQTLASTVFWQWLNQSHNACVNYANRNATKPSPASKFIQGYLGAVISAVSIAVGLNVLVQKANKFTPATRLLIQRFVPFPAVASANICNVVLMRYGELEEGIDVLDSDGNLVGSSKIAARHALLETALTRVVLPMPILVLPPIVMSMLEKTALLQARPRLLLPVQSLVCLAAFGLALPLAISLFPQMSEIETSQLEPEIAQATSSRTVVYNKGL
Chain of UniProt Q8TDY2 (Q8TDY2 whole entry, looked up): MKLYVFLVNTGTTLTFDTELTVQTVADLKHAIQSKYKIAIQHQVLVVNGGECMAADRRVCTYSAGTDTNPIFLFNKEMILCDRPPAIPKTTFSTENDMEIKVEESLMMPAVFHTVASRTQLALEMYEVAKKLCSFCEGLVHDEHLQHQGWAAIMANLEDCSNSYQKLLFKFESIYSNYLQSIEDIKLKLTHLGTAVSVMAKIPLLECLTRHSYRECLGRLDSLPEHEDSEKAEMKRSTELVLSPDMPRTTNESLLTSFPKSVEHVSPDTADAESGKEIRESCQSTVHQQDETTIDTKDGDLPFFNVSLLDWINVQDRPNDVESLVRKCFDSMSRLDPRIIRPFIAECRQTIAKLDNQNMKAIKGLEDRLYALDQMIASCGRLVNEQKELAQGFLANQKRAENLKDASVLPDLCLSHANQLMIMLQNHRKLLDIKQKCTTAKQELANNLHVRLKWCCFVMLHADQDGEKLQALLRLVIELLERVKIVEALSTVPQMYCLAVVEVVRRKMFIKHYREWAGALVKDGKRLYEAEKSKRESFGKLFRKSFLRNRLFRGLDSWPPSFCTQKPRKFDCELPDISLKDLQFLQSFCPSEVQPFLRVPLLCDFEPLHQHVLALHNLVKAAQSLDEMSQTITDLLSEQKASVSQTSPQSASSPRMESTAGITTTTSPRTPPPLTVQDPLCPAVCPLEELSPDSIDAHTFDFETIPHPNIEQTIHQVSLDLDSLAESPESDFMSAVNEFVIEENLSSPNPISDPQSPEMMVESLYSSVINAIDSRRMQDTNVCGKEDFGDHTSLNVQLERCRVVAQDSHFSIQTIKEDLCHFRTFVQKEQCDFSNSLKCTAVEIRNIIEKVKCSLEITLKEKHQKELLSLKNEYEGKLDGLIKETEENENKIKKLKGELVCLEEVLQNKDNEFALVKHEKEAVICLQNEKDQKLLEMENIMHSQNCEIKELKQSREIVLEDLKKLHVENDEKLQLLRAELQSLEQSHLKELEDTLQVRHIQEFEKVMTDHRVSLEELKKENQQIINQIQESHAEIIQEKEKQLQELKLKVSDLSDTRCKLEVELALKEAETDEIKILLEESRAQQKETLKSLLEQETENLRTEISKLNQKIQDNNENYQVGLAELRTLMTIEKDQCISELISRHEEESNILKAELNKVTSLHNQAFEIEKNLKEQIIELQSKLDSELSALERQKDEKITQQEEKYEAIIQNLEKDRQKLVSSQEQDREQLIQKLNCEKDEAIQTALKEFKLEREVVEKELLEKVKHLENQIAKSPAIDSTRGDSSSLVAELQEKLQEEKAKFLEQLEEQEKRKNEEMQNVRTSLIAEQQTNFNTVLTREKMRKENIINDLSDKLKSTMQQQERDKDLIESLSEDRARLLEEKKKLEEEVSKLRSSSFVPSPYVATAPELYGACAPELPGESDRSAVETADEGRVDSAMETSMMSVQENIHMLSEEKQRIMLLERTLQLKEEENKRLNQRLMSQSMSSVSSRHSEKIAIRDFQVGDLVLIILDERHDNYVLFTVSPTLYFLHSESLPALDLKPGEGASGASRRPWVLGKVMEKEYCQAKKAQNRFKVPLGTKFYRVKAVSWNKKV
Chain of UniProt Q5T8P6 (Q5T8P6 whole entry, looked up): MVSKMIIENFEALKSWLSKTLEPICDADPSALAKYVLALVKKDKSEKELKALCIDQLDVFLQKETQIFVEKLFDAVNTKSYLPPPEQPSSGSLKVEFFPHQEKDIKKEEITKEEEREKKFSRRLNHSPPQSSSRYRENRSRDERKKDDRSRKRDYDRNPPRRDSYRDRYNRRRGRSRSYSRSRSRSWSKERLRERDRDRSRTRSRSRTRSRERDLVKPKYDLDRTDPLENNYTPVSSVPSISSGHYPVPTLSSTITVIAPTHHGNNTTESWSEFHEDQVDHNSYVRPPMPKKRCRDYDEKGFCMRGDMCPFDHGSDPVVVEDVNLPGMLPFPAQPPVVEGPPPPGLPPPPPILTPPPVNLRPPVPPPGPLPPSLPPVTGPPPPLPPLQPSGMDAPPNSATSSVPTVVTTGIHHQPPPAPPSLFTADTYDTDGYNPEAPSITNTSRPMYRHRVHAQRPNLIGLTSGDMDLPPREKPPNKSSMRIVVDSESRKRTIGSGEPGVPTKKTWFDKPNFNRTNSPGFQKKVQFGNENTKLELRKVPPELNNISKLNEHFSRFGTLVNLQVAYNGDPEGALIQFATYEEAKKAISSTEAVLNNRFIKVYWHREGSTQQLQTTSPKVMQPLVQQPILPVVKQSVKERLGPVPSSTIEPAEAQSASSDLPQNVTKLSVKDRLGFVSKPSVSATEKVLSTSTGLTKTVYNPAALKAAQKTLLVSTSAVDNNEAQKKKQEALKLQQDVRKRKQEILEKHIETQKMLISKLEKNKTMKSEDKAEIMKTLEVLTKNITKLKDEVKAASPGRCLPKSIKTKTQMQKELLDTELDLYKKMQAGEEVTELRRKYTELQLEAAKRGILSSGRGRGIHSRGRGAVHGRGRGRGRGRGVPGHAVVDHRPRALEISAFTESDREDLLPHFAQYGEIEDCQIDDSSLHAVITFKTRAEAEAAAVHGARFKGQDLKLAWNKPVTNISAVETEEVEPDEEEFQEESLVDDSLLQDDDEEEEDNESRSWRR
Chain of UniProt P54136 (P54136 whole entry, looked up): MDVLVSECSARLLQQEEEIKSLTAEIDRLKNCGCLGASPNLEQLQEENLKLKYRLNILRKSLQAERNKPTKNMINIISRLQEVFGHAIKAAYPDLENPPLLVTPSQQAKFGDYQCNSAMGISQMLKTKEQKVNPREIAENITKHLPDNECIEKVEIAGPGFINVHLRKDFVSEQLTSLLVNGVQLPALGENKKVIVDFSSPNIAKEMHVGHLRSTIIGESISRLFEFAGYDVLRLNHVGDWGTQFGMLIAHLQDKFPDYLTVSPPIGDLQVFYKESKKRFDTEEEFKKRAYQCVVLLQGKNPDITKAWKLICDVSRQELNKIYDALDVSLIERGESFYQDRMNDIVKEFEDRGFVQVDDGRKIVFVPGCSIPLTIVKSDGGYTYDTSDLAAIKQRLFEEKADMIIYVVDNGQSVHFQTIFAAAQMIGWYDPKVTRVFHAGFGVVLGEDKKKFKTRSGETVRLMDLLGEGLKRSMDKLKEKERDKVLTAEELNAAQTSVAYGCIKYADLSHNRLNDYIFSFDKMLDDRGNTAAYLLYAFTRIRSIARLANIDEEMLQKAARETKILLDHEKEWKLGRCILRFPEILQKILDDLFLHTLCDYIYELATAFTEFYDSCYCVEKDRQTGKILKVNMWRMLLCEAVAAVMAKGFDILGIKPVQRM
Chain of UniProt P35244 (P35244 whole entry, looked up): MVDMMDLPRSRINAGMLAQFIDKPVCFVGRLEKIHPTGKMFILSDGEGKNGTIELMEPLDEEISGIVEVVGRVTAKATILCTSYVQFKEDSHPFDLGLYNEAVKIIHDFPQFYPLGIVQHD
Chain of UniProt Q86TU7 (Q86TU7 whole entry, looked up): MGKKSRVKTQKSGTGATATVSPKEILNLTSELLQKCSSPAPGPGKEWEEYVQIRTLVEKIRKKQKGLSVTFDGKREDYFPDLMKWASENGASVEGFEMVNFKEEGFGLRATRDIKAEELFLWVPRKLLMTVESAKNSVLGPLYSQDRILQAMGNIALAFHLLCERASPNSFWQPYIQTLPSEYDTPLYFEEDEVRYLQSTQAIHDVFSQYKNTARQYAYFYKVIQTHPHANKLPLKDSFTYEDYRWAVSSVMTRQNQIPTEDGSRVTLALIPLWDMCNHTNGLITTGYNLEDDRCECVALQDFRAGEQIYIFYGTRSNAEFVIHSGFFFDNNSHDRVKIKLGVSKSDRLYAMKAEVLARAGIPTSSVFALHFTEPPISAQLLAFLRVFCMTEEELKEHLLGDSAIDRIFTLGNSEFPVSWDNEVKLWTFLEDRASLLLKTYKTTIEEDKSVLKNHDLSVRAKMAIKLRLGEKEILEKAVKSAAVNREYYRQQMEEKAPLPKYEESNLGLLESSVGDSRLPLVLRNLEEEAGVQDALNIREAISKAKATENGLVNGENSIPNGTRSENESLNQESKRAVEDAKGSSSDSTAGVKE
Chain of UniProt Q96D15 (Q96D15 whole entry, looked up): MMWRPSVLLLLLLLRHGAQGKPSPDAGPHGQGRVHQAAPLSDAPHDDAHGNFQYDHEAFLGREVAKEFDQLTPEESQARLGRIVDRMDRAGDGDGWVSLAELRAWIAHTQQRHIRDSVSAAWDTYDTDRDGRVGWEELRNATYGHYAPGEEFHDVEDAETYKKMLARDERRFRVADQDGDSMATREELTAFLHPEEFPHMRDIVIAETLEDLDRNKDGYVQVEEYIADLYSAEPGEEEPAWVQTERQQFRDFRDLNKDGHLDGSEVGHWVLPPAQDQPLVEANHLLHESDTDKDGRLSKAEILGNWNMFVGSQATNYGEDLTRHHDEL
Chain of UniProt Q8N0T1 (Q8N0T1 whole entry, looked up): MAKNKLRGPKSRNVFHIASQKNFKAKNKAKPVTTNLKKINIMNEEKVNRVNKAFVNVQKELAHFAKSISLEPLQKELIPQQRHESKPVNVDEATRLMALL

Target | log2 fold change (erlotinib) | log2 fold change [1] | log2 fold change [2] | log2 fold change [3] | log2 fold change [4] | log2 fold change [5] | log2 fold change [6] | log2 fold change [7] | log2 fold change [8] | log2 fold change [9] | log2 fold change (IRAK-1-4 Inhibitor I) | log2 fold change (ibrutinib) | log2 fold change [10] | log2 fold change (ralimetinib) | log2 fold change [11] | log2 fold change [12] | log2 fold change [13] | log2 fold change (pinometostat) | log2 fold change [14] | log2 fold change [15]
RB1CC1 (UniProt Q8TDY2) | 0.119 | -0.066 | 0.102 | 0.046 | 0.211 | -0.07 | 0.015 | 0.03 | -0.024 | 0.022 | 0.092 | 0.094 | 0.045 | 0.089 | -0.11 | 0.045 | 0.03 | -0.023 | -0.015 | 0.041
RBIS (UniProt Q8N0T1) | -0.051 | 0.015 | -0.038 | 0.044 | 0.007 | 0.031 | -0.121 | -0.083 | 0.037 | -0.093 | -0.038 | 0.019 | -0.109 | -0.021 | 0.083 | -0.001 | 0.281 (active) | 0.044 | 0.066 | -0.478 (active)
RCN3 (UniProt Q96D15) | 0.033 | 0.013 | 0.058 | 0.048 | 0.03 | -0.029 | -0.057 | -0.023 | 0.07 | -0.103 | 0.131 | 0.075 | -0.048 | -0.013 | 0.013 | 0.047 | 0.026 | -0.035 | 0.05 | -0.031
ROCK2 (UniProt O75116) | 0.05 | 0.02 | 0.031 | 0.003 | 0.158 | 0.126 | -0.009 | -0.071 | 0.036 | 0.099 | -0.037 | -0.052 | -0.137 | 0.032 | -0.049 | -0.138 | 0.034 | 0.021 | 0.29 (active) | 0
SART3, A0A499FI31 | -0.034 | 0.058 | 0.102 | 0.032 | 0.032 | 0.084 | -0.004 | -0.045 | -0.078 | -0.014 | -0.021 | -0.017 | 0.062 | 0.002 | -0.033 | -0.379 (active) | -0.051 | -0.025 | 0.021 | -0.377 (active)
SLBP (UniProt Q14493) | 0.006 | 0.03 | -0.058 | 0.019 | -0.111 | 0.035 | 0.005 | 0.008 | 0.008 | -0.039 | -0.123 | -0.162 | -0.38 (active) | -0.068 | -0.09 | -0.206 | 0.162 | -0.034 | 0.098 | -0.126
RARS (UniProt P54136) | 0.023 | 0.011 | -0.169 | -0.007 | 0.019 | 0 | -0.046 | -0.005 | 0.07 | -0.155 | -0.087 | -0.024 | 0.12 | 0.097 | -0.001 | -0.545 (active) | 0.096 | 0.32 | 0.03 | 0.009
RPA3 (UniProt P35244) | -0.007 | 0.156 | 0.084 | 0.008 | -0.058 | -0.007 | 0.115 | 0.032 | -0.128 | -0.027 | 0.02 | 0.029 | 0.016 | 0.038 | -0.097 | -0.025 | -0.137 | 0.016 | 0.063 | 0.129
RALA (UniProt P11233) | 0.087 | -0.005 | 0.033 | -0.05 | 0.005 | 0.056 | -0.076 | -0.045 | -0.066 | 0.104 | -0.005 | 0.038 | 0.018 | -0.113 | 0.096 | 0.103 | -0.033 | -0.123 | -0.024 | 0.054
RIOK3 (UniProt O14730) | 0.037 | 0.014 | 0.062 | 0.003 | -0.019 | 0.048 | -0.033 | 0.02 | 0.024 | -0.025 | 0.087 | 0.002 | 0.024 | -0.009 | -0.083 | -0.009 | 0.021 | -0.011 | 0.019 | -0.231 (active)
RBM26 isoform 2 (UniProt Q5T8P6) | 0.174 | 0.216 | 0.25 | -0.004 | -0.018 | 0 | 0.113 | 0.002 | -0.027 | 0.012 | -0.086 | 0.032 | -0.179 | -0.021 | -0.16 | -0.295 | 0.024 | -0.022 | 0.014 | 0.06
RPS2 (UniProt P15880) | -0.199 | -0.138 | -0.323 | 0.047 | -0.1 | -0.039 | -0.064 | -0.041 | 0.086 | -0.162 | -0.101 | 0.042 | 0.085 | 0.055 | 0.019 | -0.004 | 0.061 | 0.222 | 0.032 | -0.682 (active)
RBM4 (UniProt Q9BWF3) | 0.02 | 0 | -0.102 | 0.011 | -0.012 | 0.054 | -0.041 | -0.035 | 0.012 | -0.009 | -0.038 | -0.023 | -0.083 | 0.099 | 0.019 | -0.136 | 0.074 | 0.076 | 0.007 | -0.027
SFXN5 (UniProt Q8TD22) | -0.077 | 0.09 | -0.02 | 0.082 | -0.003 | 0.023 | 0.081 | -0.001 | -0.066 | -0.045 | 0.225 | -0.048 | -0.013 | -0.001 | -0.175 | -0.083 | 0.187 | 0.03 | 0.008 | 0.09
SETD3 (UniProt Q86TU7) | 0.01 | -0.007 | 0.04 | 0.009 | 0.06 | 0.002 | 0.031 | 0.004 | -0.015 | 0.044 | -0.007 | 0.011 | -0.018 | -0.041 | -0.013 | 0.027 | -0.022 | 0.002 | -0.03 | 0.05
SESN2 (UniProt P58004) | 0.154 | 0.108 | -0.039 | -0.003 | 0.016 | 0.007 | -0.009 | -0.008 | -0.041 | -0.109 | -0.143 | 0.034 | 0 | 0.21 | -0.049 | -0.407 | 0.055 | 0.081 | 0.041 | -0.017
